Screening data (PubChem)
TDP-43 yeast inh: inhibitors of TDP-43 toxicity in yeast. Potency, µM (series often up to 46.1 µM), hits mostly activators. 410,000 compounds, 1.8% hits. TDP-43 expressing yeast growth rescue, BacTiter-Glo, 24 h; further: nearly all actives have a fitted effect of over 50% in size
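Galactose-induced TDP-43 yeast, OD600=0.02, compound pinned; 24 hr, 30 deg C; BacTiter-Glo luminescence for growth. Inhibitors of TDP-43 toxicity read as activators.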
aSyn yeast inh: alpha-synuclein toxicity inhibition in yeast; AID 652106; Yeast expressing alpha-synuclein, growth rescue, BacTiter-Glo, 24 h; 370,000 compounds, 0.14% hits; Potency, µM (top dose mostly 46.1 µM), most hits filed as activators; further: nearly all actives have a fitted effect of over 65% in size
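Galactose-induced alpha-syn yeast (OD600=0.02, raffinose-pregrown) + pinned cpd, 24 hr, 30 deg C; growth by BacTiter-Glo luminescence. Growth restoration scores as activation.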
FUS suppressor: rescues growth of FUS-expressing yeast. Potency, µM (top dose mostly 76.6 µM), actives largely listed as activators. 390,000 compounds, 0.24% hits. S. cerevisiae FUS-expressing, growth rescue, OD600, 24 h; further: nearly all actives have a fitted effect of over 55% in size
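Compound concentration series was pinned onto galactose-induced FUS-expressing yeast seeded at OD 0.005. Plates sat 24hr at 30C; absorbance at 600 nm gave growth. DMSO served as background control.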
ClpP mod: qHTS Assay for Activators of ClpP | ATP-dependent Clp protease proteolytic subunit (Bacillus subtilis (strain 168)), P80244 | purified B. subtilis ClpP, FRET peptide cleavage, 20 min | Potency, µM (doses to about 57.5 µM) | 340,000 compounds, 1.9% hits | AID 651965, 2013; active means well fitted falling curve with a large enough effect; inconclusive means small, poorly fitted or top-dose-only effect; inactive means no such curve, though single readings can be large or run the other way; further: the source files actives as falling curves though it sought activators and does not explain the sign; nearly all actives have a fitted effect of over 65% in size
Target sequence (P80244 whole entry, looked up): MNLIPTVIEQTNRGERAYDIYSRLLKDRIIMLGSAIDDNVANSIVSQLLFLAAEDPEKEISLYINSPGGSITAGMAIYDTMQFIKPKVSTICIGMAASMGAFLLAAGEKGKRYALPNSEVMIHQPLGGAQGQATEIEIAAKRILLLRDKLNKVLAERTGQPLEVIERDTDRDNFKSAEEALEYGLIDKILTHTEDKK
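Buffer: 100 mM Tris/HCl pH8, 100 mM KCl, 0.05% low protease BSA, 2.5% glycerol, 0.01% Tween-20. ClpP 10 microg/mL final; 20 min RT; delta FRET normalized to ADEP and DMSO controls.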
Abeta rescue: compounds reversing amyloid beta toxicity in yeast. AID 1347071. Potency, µM (series often up to 46.1 µM), actives largely listed as activators. yeast expressing A-beta42, growth rescue, OD600, 48 h; response scale: 0% DMSO, 100% iron-clioquinol control. 410,000 compounds, 0.063% hits; further: nearly all actives have a fitted effect of over 55% in size
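Yeast A-beta toxicity model in growth medium with pinned compounds, 48 h at 30 C; growth read as absorbance at 600 nm. Normalized to FeCl3/clioquinol equimolar mix (positive) and DMSO (negative).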
MmCpn inh: blocks the Methanococcus maripaludis chaperonin Mm-Cpn | purified Mm-Cpn ATPase, ADP Transcreener TR-FRET | Potency, µM (series often up to 76.9 µM), most hits filed as inhibitors | 330,000 compounds, 0.031% hits | AID 504842; further: nearly all actives have a fitted effect of over 80% in size
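Eu-cryptate anti-ADP/ADP-d2 competition gives a ratio inversely related to ADP. Enzyme at 25 nM was pre-exposed to compound for 10 min, then given 10 uM ATP for 30 min, 37°C throughout.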
Hits are given with their value; i = inactive; ? = inconclusive; nt = not tested or not shown. A selection: hits, their analogues and other compounds. The true share with any hit is near 3.6%. Unless noted, the call rests on the fitted dose curve; in most records, active means well fitted curve in the direction sought with a large enough effect; inconclusive means small, poorly fitted or top-dose-only effect, or another doubt; inactive means no such curve, though single readings can be large; an effect the other way counts as inactive or inconclusive.

SMILES | TDP-43 yeast inh | aSyn yeast inh | FUS suppressor | ClpP mod | Abeta rescue | MmCpn inh
Cc1ccc(NC(=S)NC(=O)C2CCCC2)cc1C | i | i | i | i | 8.9µM | i
C#CCNC(=O)C[C@H]1C[C@@]2(C(=O)OC)C(=C[C@H](COCc3ccccc3)O[C@@H]2C)N(Cc2ccccc2)C1=O | nt | nt | i | nt | nt | nt
Cc1ccc(C)c(-n2c(-c3ccc4c(c3)OCO4)n[nH]c2=S)c1 | i | i | i | 28µM | ? | i
COc1cc(-c2nc(-c3ccccc3)c(-c3cccs3)[nH]2)cc(OC)c1OC | i | i | i | 31.6µM | i | i
O=C(CCn1ccc2cc(S(=O)(=O)N3CCCC3)ccc21)NCc1ccccc1Cl | i | nt | i | i | i | nt
CCOC(=O)CNC(=O)Cn1nc(N2CCN(c3ccccc3)CC2)ccc1=O | i | nt | i | i | i | nt
COc1ccc2nc(-c3ccccc3)[nH]c2c1 | i | i | i | i | i | i
Cc1ccc(Nc2nc(CSc3nnnn3-c3ccccc3)cs2)cc1 | 14µM | i | i | i | i | nt
Cc1ccc2nc(N3CCN(c4cccc(C)c4C)CC3)c3nncn3c2c1 | i | nt | i | i | i | nt
COc1ccc(C(=O)NNC(=O)Cc2ccc(Cl)cc2)cc1 | i | i | i | i | i | i
O=C(c1cnc(Cl)c(Cl)c1)N1CCC(Cc2ccccc2)CC1 | 12.6µM | i | i | nt | i | i
O=C(NCc1nc2cccnc2n1Cc1ccc(F)cc1)c1ccccc1C(F)(F)F | i | nt | i | i | i | nt
O=C(Nc1cccc2c1[nH]c1ccccc12)C(F)(F)F | 14.1µM | i | i | i | i | i
CCOc1ccc(CNS(=O)(=O)c2c(C(=O)N3CCCCCC3)c(C)n(C)c2C)cc1OC | i | nt | i | i | i | nt
COc1ccc2oc(C(=O)Nc3nnc(C)s3)c(C)c2c1 | i | i | nt | 28µM | i | i
CCNC(=S)Nc1ccc2c(c1)oc1ccccc12 | ? | i | i | i | 10µM | nt
COc1cc(C=O)ccc1OCc1cccc(Br)c1 | 20µM | i | nt | 25.1µM | i | i
CC(=O)NC1=CC(=O)c2nonc2C1=O | nt | i | nt | ? | nt | nt
c1ccc(-c2nc(-c3cccs3)[nH]c2-c2ccccc2)cc1 | i | i | i | 32µM | i | i
O=C1NCCc2onc(-c3ccc(Br)cc3)c21 | 35.5µM | i | i | i | i | nt
N#Cc1cccc2c1-c1ccccc1/C2=N/NC(N)=S | 11.2µM | i | i | i | i | i
CCOC(=O)c1cnn(-c2nc3c(C)cccc3s2)c1C(F)(F)F | i | i | i | 28.2µM | i | i
COc1ccc(OCC(=O)N2CCN(c3cccc(Cl)c3)CC2)cc1 | ? | i | i | ? | i | i
COc1ccc(N2CCN(C(=O)COC(=O)c3oc4ccc(OC)cc4c3C)CC2)cc1 | i | i | i | 25.1µM | i | i
CC1CCC2(CCC(=O)N2CCCOC(=O)c2ccccc2)CC1 (stereo not given) | nt | nt | i | nt | nt | nt
SMILES | TDP-43 yeast inh | aSyn yeast inh | FUS suppressor | ClpP mod | Abeta rescue | MmCpn inh
COc1ccc(CC(=O)Nc2nc3c(s2)CCCC3)cc1 | ? | nt | i | i | ? | nt
Cc1cc(=O)n2c3ccccc3n(CC(O)CN3CCCCC3)c2c1C#N (stereo not given) | i | i | i | 28µM | i | i
COc1ccc(/C=C\c2onc(C)c2S(=O)(=O)N2CCC(C(=O)Nc3ccccc3OC)CC2)cc1 | i | nt | 12.6µM | i | i | nt
COc1ccc(OC)c(S(=O)(=O)N2CCC(C(=O)N3CCN(C4CCCCC4)CC3)CC2)c1 | nt | nt | i | nt | nt | nt
CCC[C@H]1[C@@H](NCC2CCCCC2)CC[C@@]23CCCN2C(=O)CCC[C@@H]13 | nt | nt | i | nt | nt | nt
Cc1c(OCC(=O)N(C)C)ccc2c3c(c(=O)oc12)CCCCC3 | i | i | i | i | i | i
Cc1ccccc1Cn1ccc(NC(=O)c2nn(C)cc2[N+](=O)[O-])n1 | i | i | i | 28µM | i | i
